The values below come from PubChem BioAssay (EPA / NIEHS).

Inconclusive results are not listed. Activity calls are given as the source filed them. Rule for the calls: active = hit-call score of the fitted dose curve at least 0.9, where 1 is the maximum; inconclusive = response in the unintended direction; inactive = score below 0.9.

This assay is described as follows: TOX21_p53_BLA_p2_viability: Viability Assessment in the Tox21 HCT-116 p53 Agonism Beta-lactamase Assay, Phase 2 (AID 2283591).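 Note: compound exposure lasted 16 h at 37 °C; actives lower the ATP signal meaning cytotoxicity.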 In a few lines: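 Cytotoxicity readout: CellTiter-Glo ATP luminescence, 30 min at room temperature, after the beta-lactamase read. Cells were HCT116 exposed 16 h at 37C to compounds pin-transferred at 217-fold dilution from DMSO stocks.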
With `CC(C)(CO)COC(=O)C(C)(C)CO`, the outcome was inactive. Regarding `CC(Cl)COP(=O)(OCC(C)Cl)OCC(C)Cl` (stereo not given), the compound was called inactive. Same read-out and setting: to `C[Si](C)(C)N[Si](C)(C)C` belongs “inactive”. Same read-out and setting: to `CC1=CCC(C(C)C)C=C1` (stereo not given) belongs “inactive”; to `C=CC(C)(CCC=C(C)C)OC(=O)C=Cc1ccccc1` (stereo not given), “inactive”.

Turning to `CN(C)c1ccc2nc3ccc(=[N+](C)C)cc-3sc2c1`, the compound was classed as inactive. Turning to `COCC(=O)O`, the compound was classed as inactive.

Take `CC1(C)[C@@H]2CC[C@@]1(C)C(=O)C2`: the compound was called inactive. Still for that read-out and setting: to `CC1C(C)(C)C2=C(C(=O)CCC2)C1(C)C` (stereo not given) belongs “inactive”; to `CCCCCCCCCCCCCCCCCCOS(=O)(=O)O`, “inactive”. In the case of `C=C1C[C@H]2[C@@H]3C=C(C)C4=CC(=O)CC[C@]4(C)[C@H]3CC[C@]2(C)[C@@]1(OC(C)=O)C(C)=O`, the call was inactive.

For the compound `CCOC(=O)c1ccc(C)cc1`, the compound was classed as inactive. Same read-out and setting: under `CC(=O)CC(=O)Nc1ccccc1C` stands “inactive”; under `CC(=O)OC1CCCCC1C(C)(C)C` (stereo not given), “inactive”. The AC50 is the concentration giving half of the maximal activity seen. In the case of `C=C(C)C(=O)OCC(O)COc1ccc(C(C)(C)c2ccc(OCC(O)COC(=O)C(=C)C)cc2)cc1` (stereo not given), the AC50 is 69.2 µM (active).

With `C=CCCCCCCCCO`, the compound was classed as inactive. Consider `CCCCCCOc1ccc(N)cc1`, for which the result was inactive. For `CCCCOC(=O)C(C)CC` (stereo not given), the compound was classed as inactive.

Take `O=C1CCCCCCCCCCC1`: the compound was called inactive. On the same count and under the same terms, to `Cc1noc(NS(=O)(=O)c2ccc(N)cc2)c1C` belongs “inactive”; to `CCCCCCC=O`, “inactive”. Still for that read-out and setting: under `CCOC(=O)/C=C\C(=O)OCC` stands “inactive”.

`C=CCNCC=C`: the compound was classed as inactive. The same measure, in the same setting: under `O=S(=O)(O)c1ccc(Nc2nc(Nc3ccc(C=Cc4ccc(Nc5nc(Nc6ccc(S(=O)(=O)O)cc6)nc(N(CCO)CCO)n5)cc4S(=O)(=O)O)c(S(=O)(=O)O)c3)nc(N(CCO)CCO)n2)cc1` stands “inactive”; under `CC/C=C\CCOC(=O)c1ccccc1O`, “inactive”; under `CC(=O)OCCc1ccccc1`, “inactive”.

Take `C=C(C)C1CC=C(C)CC1` (stereo not given): the outcome was inactive.

Take `CCCC(CC)c1ccccc1` (stereo not given): the call was inactive. With `Oc1ccccc1Cc1ccccc1O`, the outcome was inactive.

For the compound `CCCC/C=C/C=C\C=O`, the result was inactive. Consider `CCCCOCC(C)O` (stereo not given), for which the compound was classed as inactive. Still for that read-out and setting: under `CCCCNS(=O)(=O)c1ccc(C)cc1` stands “inactive”; under `Nc1ccc(C(=O)OCCCOC(=O)c2ccc(N)cc2)cc1`, “inactive”.

For `C=C(C)C(=O)OCCCCCCCCCCCC`, the compound was classed as inactive. On the same count and under the same terms, under `c1ccc2cnccc2c1` stands “inactive”.

Regarding `CCCCOCCOC(=O)COc1ccc(Cl)cc1Cl`, the call was inactive. Still for that read-out and setting: under `CC(=O)OC(C)c1ccccc1` (stereo not given) stands “inactive”; under `CC(C)CCCCCOC(=O)CS`, “inactive”. Still for that read-out and setting: under `CC1(C)CCC[C@]2(C)[C@H]3CC(=O)O[C@]3(C)CC[C@@H]12` stands “inactive”; under `CCCCC(CC)COC(=O)/C=C/c1ccc(OC)cc1` (stereo not given), “inactive”.
